High-throughput results: PubChem, National Center for Advancing Translational Sciences (NCATS)
Only some compounds are listed: those with a hit (about 19% of all), similar ones and a draw of the others.
Cycloheximide cs: counter-screen for Shiga toxin inhibitors: cycloheximide protein synthesis inhibition | cell reporter, cycloheximide protein synthesis inhibition counterscreen | max response, % | AID 2314 | 12% of 300,000 active; in the data active means max response mostly above about 13%, no sharp cut-off; inactive means mostly below about 14%; further: read at 38.3 µM for the half of the compounds with a filed dose; 0% is about no effect
AMA1-RON2 inh: disrupts binding of P. falciparum AMA1 to RON2 | AID 720542 | AlphaScreen AMA1-biotinylated RON2 peptide binding | Potency, µM (highest dose often 58.2 µM), without a hit: top-dose activity change, negative = inhibition, usual class: inhibitors | 0.2% of 360,000 active;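 further: potency means the concentration at half of the fitted maximal effect; 0% = vehicle wells and -100% = peptide control; nearly all actives have a fitted effect of over 45% in size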
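AMA1 (3D7) with his tag at 25 nM final met compounds first, then biotinylated RON2 peptide at 25 nM; detection used donor plus acceptor beads, 10 µg/mL apiece, read by AlphaScreen after 30 min at room temperature.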
SARS PLpro yeast: SARS-CoV PLP inhibition in yeast | S. cerevisiae expressing SARS-CoV PLpro, growth rescue | Potency, µM (highest dose often 32.9 µM), for the others: top-dose activity, positive = growth rescue, usual class: activators | 0.19% of 330,000 active | AID 485353; calls by dose curve; further: potency means the concentration at half of the fitted maximal effect; 0% is about no effect; nearly all actives have a fitted effect of over 55% in size
Shiga toxin inh: inhibitors of Shiga toxin in Vero cells | Vero cells, Shiga toxin protein synthesis inhibition reporter | inhibition, % at 38.7 µM | 9.2% of 290,000 active; in the data active means inhibition mostly above about 28%, no sharp cut-off; inactive means mostly below about 43%; further: 0% is about no effect
Pf growth 96h: P. falciparum growth inhibition at 96 hour, primary screen for plastid delayed-death inhibitors; P. falciparum luciferase reporter growth, 96 h; Potency, µM (highest dose often 28.7 µM), for the others: at the highest dose activity change, negative = inhibition, usual class: inhibitors; 6.9% of 320,000 active; further: potency means the concentration at half of the fitted maximal effect; on the % scale 0 is the no-effect control and ±100 the full control effect
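P. falciparum expressing integrated firefly luciferase, in erythrocytes at 2% hematocrit, 0.05% parasitemia, incubated with compounds 96 h at 37 C, 5% CO2. Growth inhibition read as loss of luminescence; two-generation exposure targets delayed-death apicoplast inhibitors.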
Pf growth 48h: inhibits P. falciparum growth in the first generation, 48 h; P. falciparum luciferase growth in erythrocytes, 48 h; Potency, µM (highest dose often 28.7 µM), inactives show at the highest dose activity change, negative = inhibition, usual class: inhibitors; 5.9% of 310,000 active; AID 504832; further: potency means the concentration at half of the fitted maximal effect; on the % scale 0 is the no-effect control and ±100 the full control effect
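Cell-based growth assay: transgenic P. falciparum expressing firefly luciferase, cultured in red cells within RPMI 1640 containing 0.5% w/v Albumax, 24 mM bicarbonate and gentamycin. A drop in luciferase activity indicates inhibition.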
An asterisk follows results filed as active; ? = inconclusive; . = no result shown; [ ] = another dose, or the depositor's remark. Unless noted, the call rests on the fitted dose curve; in most records, active means well fitted curve in the direction sought with a large enough effect; inconclusive means small, poorly fitted or top-dose-only effect, or another doubt; inactive means no such curve, though single readings can be large; an effect the other way counts as inactive or inconclusive.

SMILES	Cycloheximide cs	AMA1-RON2 inh	SARS PLpro yeast	Shiga toxin inh	Pf growth 96h	Pf growth 48h
[N-]=[N+]=NC[C@H](Cc1ccccc1)N1CC[C@@H](OCc2ccccc2)CCC1=O	3	1%	-4%	16	-15%	-13%
C[C@H](NC(=O)c1nc[nH]c1C(=O)NCc1ccc(CNC(=O)OC(C)(C)C)cc1)c1ccccc1	.	120%	-1%	.	?	10µM*
C#Cc1cccc(C(=O)N2CCCC(C(=O)c3ccc(OC)cc3C)C2)c1 (stereo not drawn)	9	5%	21%	-16	13µM*	-7%
CCC(=O)Nc1ccc2c(c1)OCCO2	26	17%	3%	15	29%	?
CCOC(=O)C1=NN2C(O)C3(C)CC(C(=O)OCC)=NN3C(O)C2(C)C1 (stereo not drawn)	.	9%	.	.	.	.
CCCCCCCCNC(=S)NCCN1CCCCC1	13	0%	4%	-3	0%	8.3µM*
COc1ccc(NC(=O)/C=C/c2ccccc2)cn1	35*	-7%	-30%	86*	51%	72%
COc1ccccc1C(=O)Nc1ccnn1C1CCN(CCCC2CCCC2)CC1	9	5%	1%	-6	-20%	35%
NS(=O)(=O)c1ccc(N/N=C/c2cn(-c3ccccc3)nc2-c2cccs2)c([N+](=O)[O-])c1	6	-25%	1%	7	3.3µM*	1.5µM*
Cc1cccc(C(=O)Nc2cccc(S(=O)(=O)NCc3ccco3)c2)c1	.	-9%	1%	.	-10%	-28%
COc1ccc(NC(=O)/C=C/c2ccc(F)cc2)cn1	51*	-3%	-28%	108*	-6%	26%
COc1ccc(NS(=O)(=O)c2ccc3ccccc3c2)c2ncccc12	-1	87%	1%	2	11%	2.9µM*
COc1ccc(/C(N)=N/OC(=O)CN(C)S(=O)(=O)c2ccc(C)cc2)cc1	4	9%	-1%	24	?	-21%
Cc1ccc2cc(CCNC(=O)c3ccc(S(=O)(=O)N4CCCCC4)cc3)c(=O)[nH]c2c1	6	-2%	0%	16	?	?
CC(C)(C)NC(=O)N1CCN(c2nc3ccc(Cl)cc3s2)CC1	15	3%	0%	42*	39%	5%[0.00184 µM]
COc1ccc(CN2CCNC(=O)C2CC(=O)N(C)CCC2CCOCC2)c(OC)c1 (stereo not drawn)	-4	-3%	-2%	3	?	18%
COc1ccc(-c2csc3ncnc(N4CCN(c5cccc(Cl)c5)CC4)c23)cc1	-1	-21%	-8%	-8	7.4µM*	?
COc1cc(C2c3cc4c(cc3CC3COC(=O)N32)OCO4)cc(OC)c1OC (stereo not drawn)	.	5%	.	.	.	.
COc1cccc(NC(=O)N2CCN(C(=O)C(Cc3ccc(OC)c(OC)c3)NC(C)=O)CC2)c1 (stereo not drawn)	-2	-8%	-1%	3	40%	-3%
Cn1c(=O)c2c(-c3ccccc3)n(-c3cc([N+](=O)[O-])ccc3O)cc2n(C)c1=O	.	22%	.	.	.	.
Cc1ccccc1CSc1ncc(C#N)c(N)n1	10	-13%	7%	63	166%	3%
O=C1CSC(c2ccc(F)cc2)N1c1ccccc1F (stereo not drawn)	4	-13%	-1%	15	?	-3%
COc1ccc(/C=N/Nc2cc(C)nc(-n3nc(C)cc3C)n2)c(OC)c1	-1	33%	-13%	1	0.33µM*	1.5µM*
CCOC(=O)N1CCC(N2C(=O)c3ccc(C(=O)NCc4ccco4)cc3C2=O)CC1	-5	0%	1%	17	12µM*	13%
O=C(C[n+]1ccc(/C=C/c2ccccc2)cc1)c1ccc2c(c1)OCCO2	10	-18%	0%	42	?	?
SMILES	Cycloheximide cs	AMA1-RON2 inh	SARS PLpro yeast	Shiga toxin inh	Pf growth 96h	Pf growth 48h
CCCCCCCSc1cc(OC)c(CCN(C)C)cc1OC	-9	?	-21%	-18	4.7µM*	?
O=C(CSc1nnc(CNC(=O)c2ccco2)o1)Nc1ccccc1F	-2	4%	-4%	-5	-10%	10%
C/C(=N\Nc1cccc2cccnc12)c1ccc[nH]1	40*	-11%	0%	75*	252%	421%
O=C(NCC(=O)N1CCN(c2ccccc2O)CC1)C1CCCCC1	.	3%	-6%	.	?	?
CC(C)(C)C(=O)N1CCN(c2ccc(NC(=O)c3ccco3)cc2)CC1	-2	10%	0%	10	?	-29%
COC(=O)c1cc(=O)n(CCc2ccccc2)c(=Nc2ccc(F)cc2)s1	1	-19%	-12%	7	4.1µM*	?
COc1ccc(CCNC(=O)CCC(=O)NC2CCCC(C)C2C)cc1OC (stereo not drawn)	0	-8%	10%	0	?	28%
Cc1cc(C)cc(OCC(=O)Nc2ccc3c(c2)C(=O)c2ccccc2C3=O)c1	20*	-2%	-18%	46*	12%	31%
CCOC(=O)[C@H]1[C@H]2COc3ccccc3[C@@H]2N2C(=O)CNC(=O)[C@@]12C	.	23%	1%	.	21%	-6%
CCOC(=O)c1cc2c(=O)n3ccccc3nc2n(CC(C)C)c1=NC(=O)c1ccco1	11	-1%	6%	20	.	10µM*
COc1ccc2nc3oc(C(=O)N4CCC5(CC4)OCCO5)cc3cc2c1	17	0%	2%	46	35%	?
CC(=O)c1cc2c(=O)c3ccccc3oc2nc1C	.	-2%	.	.	.	.
c1ccc(-c2nnc(CSc3nnc(-c4cccs4)o3)o2)cc1	2	-4%	-6%	-1	17%	5%
Cc1ccc(S(=O)(=O)NC(=O)Nc2c(C)n(C)n(-c3ccccc3)c2=O)cc1	-4	8%	-3%	-4	12µM*	10%
COC(=O)C(=O)C/C(=N/Nc1ncnc2ccccc12)c1ccc(Cl)cc1	27*	45%	20%	86*	?	15%
COc1ccc(Oc2nc(-c3ccccn3)nc3ccccc23)cc1	48*	99%	-3%	56*	0.37µM*	1.7µM*
COc1ccc(S(=O)(=O)Nc2ccc3c(c2)OCO3)cc1C	-2	3%	1%	-4	2%	.
CNc1cc(C)nc(-n2nc(C)cc2C)n1	4	2%	2%	9	4.7µM*	8.3µM*
CCCSc1nsc(NC(=O)CC)n1	38*	5%	0%	72*	8.3µM*	176%
O=C(Nc1ccc(C(F)(F)F)cc1)OC1CN2CCC1CC2 (stereo not drawn)	32*	8%	-1%	55*	?	?
CCOC(=O)[C@]12CCCC=C1N(CCC1=CCCCC1)C(=O)[C@H](CC(=O)N1CCCC1)C2	.	-11%	.	.	.	.
CCCC(=O)N1CCOCC1c1cc(C(=O)Nc2ccccc2)no1 (stereo not drawn)	.	-1%	.	.	.	.
CC(C)Sc1nc2c(c(=O)[nH]c(=O)n2C)n1Cc1ccc(Cl)cc1	-3	0%	10%	-11	13µM*	?
